# Compounds with a hit are over-represented: about 1.2% of the library has one in this group of screens.
# GPR7 antagonist: human neuropeptides B/W receptor 1 antagonism; P48145; GPR7-expressing cells, fluorescence antagonist assay; inhibition, % at 4.4 µM; actives 1.1% (n = 290,000); AID 1861; in the data active = inhibition above about 16%, passing the limit was not always enough;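 also: cells stimulated with the agonist NPW; 0% = agonist with vehicle and 100% = vehicle without agonist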
# Target sequence (P48145 whole entry, looked up): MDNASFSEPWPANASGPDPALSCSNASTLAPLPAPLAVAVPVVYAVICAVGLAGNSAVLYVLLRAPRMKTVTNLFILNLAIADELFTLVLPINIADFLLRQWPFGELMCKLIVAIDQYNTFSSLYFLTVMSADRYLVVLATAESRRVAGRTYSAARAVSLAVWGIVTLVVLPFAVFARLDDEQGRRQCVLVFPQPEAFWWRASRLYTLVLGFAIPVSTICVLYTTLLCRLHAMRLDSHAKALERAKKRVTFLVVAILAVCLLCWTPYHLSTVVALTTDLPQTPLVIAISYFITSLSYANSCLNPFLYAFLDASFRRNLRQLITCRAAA
# VLA-4 inh: inhibition in a human VLA-4 binding assay; P13612; VLA-4 expressing cells, ligand binding flow cytometry; actives 0.2% (n = 330,000); inhibition, % (about 7 µM as worked out from the volumes in the protocol); in the data active = inhibition above about 50%
# GASC-1 inh: blocks human GASC-1 demethylase activity; GST-JMJD2C(1-420) H3K9me3 demethylation, DELFIA europium; inhibition, % at 2.35 µM; actives 0.069% (n = 330,000); Q9H3R0;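 active = more than half of a compound's replicate wells show inhibition beyond 50%, single wells judged on their own value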;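 also: signal counts dimethyl H3K9 product captured on neutravidin plate; 0% = median of DMSO wells and 100% = 0.3 times that DMSO median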
# p-CIP stab down: compounds decreasing mouse p/CIP protein stability; Q05BA5; F442A p/CIP-EGFP cells, EGFP fluorescence, 16 h; decrease of EGFP signal, % at 10 µM; actives 0.01% (n = 290,000);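 active = EGFP signal decrease of at least 30% at 10 µM or well 3 SD below plate mean, unless failing retest; inactive = the rest, including hits failing retest or dose response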
# Numbers without * were called inactive; i = inactive; u = inconclusive; x = no result shown; ! = not confirmed by another sample.
SMILES,GPR7 antagonist,VLA-4 inh,GASC-1 inh,p-CIP stab down
Cc1cc(C(=O)CSc2nnc(-c3ccco3)o2)c(C)n1CC1COc2ccccc2O1 (stereo not drawn),20*,x,-45,-12
Cc1cc(CNC(=O)Cc2c(F)cccc2Cl)nn1C,19*,2,18,-22
COc1ccc(C(CNC(=O)c2ccco2)N2CCCC2)cc1 (stereo not drawn),x,-7,-11,x
OCC[C@@H]1C[C@H](O)[C@@H](O)[C@]2(CCc3ccccc3CO2)O1,4,-3,-4,-3
Nc1nc(N)nc(-c2ccccc2)n1,-3,-3,-2,2
O=C1c2ccc([N+](=O)[O-])cc2C(=O)N1Cc1cccnc1,-16,6,52*,-16
Cc1ccc(S(=O)(=O)/N=C(\N)Nc2nc(C)c3ccc(C)cc3n2)cc1,11,3,-8,3
CCOC(=O)N1CCC(N2C(=O)c3ccccc3C2Nc2c(C)cccc2C)CC1 (stereo not drawn),16*,i,-7,-2
N=c1n(Cc2ccccc2)c2ccccc2n1Cc1ccccc1,15,27,23,-11
CCN(CC)c1ccc2cc(-c3nc4ccccc4n3C)c(=O)oc2c1,17*,11,1,-115
CCn1c(=O)c(=O)[nH]c2cc(C(=O)NC3CC3)ccc21,-9,9,-3,-3
CC1C(=O)N(Cc2ccc([N+](=O)[O-])cc2)c2ccccc2N1C(=O)C1CC1 (stereo not drawn),-4,16,60*,-10
COc1ccc(CCNc2ccc(N3C(=O)CC(C)C3=O)cc2[N+](=O)[O-])cc1OC (stereo not drawn),-5,3,9,-5
CCCOC1CCCN(C(=O)CCc2nnc(-c3ccc4c(c3)OCO4)o2)C1 (stereo not drawn),22,-24,12,-1
N#Cc1ccc(N=c2ssnc2Cl)cc1,3,-5,58*!,-4
S=c1[nH]nc(CCCc2n[nH]c(=S)o2)o1,-4,8,0,-7
CC(C)CCNC(=S)Nc1ccc([N+](=O)[O-])cc1,22*,-3,1,0
O=C(NCCNC(=O)c1cc(OCC(F)(F)F)ccc1OCC(F)(F)F)Nc1cccc(C(F)(F)F)c1,21*,7,9,-9
COc1ccccc1NC(=O)C1CCCN(c2nc(C)cc(C)n2)C1 (stereo not drawn),1,5,3,-1
N=c1n(Cc2ccc(Cl)cc2)c2ccccc2n1CC(O)COc1ccccc1 (stereo not drawn),47*,9,-19,19
CCCc1cc(=O)n2[nH]c(Cc3ccccc3)nc2n1,18*,19,3,-6
Nc1nn2c(-c3ccccc3)cc(=O)[nH]c2c1N=Nc1ccc(O)cc1,-16,8,51*,-12
CCCCCCCn1c2c(c(=N)c3ccccc31)CCC2,53*,-8,1,-23
CCC(C)Sc1ccc([C@H]2N[C@@](Cc3ccccc3)(C(=O)OC)[C@H]3C(=O)N(C)C(=O)[C@@H]23)cc1 (stereo partly drawn),x,-7,u,x
COc1ccc(O)c(-c2cn[nH]c2-c2cccs2)c1,20*,-8,2,-17
SMILES,GPR7 antagonist,VLA-4 inh,GASC-1 inh,p-CIP stab down
CCC(C)(C(=O)NC1CCCC1)N(Cc1cccs1)C(=O)Cc1cccs1 (stereo not drawn),42*,1,-6,-6
CC1=NNC(=O)/C1=C\c1cn(-c2ccccc2)nc1-c1ccccc1,55*,27,-7,4
CN(CC(=O)Nc1ccc(F)cc1)C(=O)COC(=O)c1cccc(N(C)C)c1,x,-7,11,x
Cc1cc(C)c2c(N)c(C(=O)Nc3c(C)n(C)n(-c4ccccc4)c3=O)sc2n1,-16,7,-2,-2
COc1ccc(-[n+]2c(C)cc(/C=C3\Sc4ccccc4N3C)cc2C)cc1,31*,i,-9,-589
COCCNC(=O)CN(C(=O)c1ccc(N2CCCC2)nc1)c1ccccc1,25*,-2,x,1
O=C(NNC(=O)C1CC1)c1ccccc1[N+](=O)[O-],-10,5,10,3
O=C(CC1(CC(=O)N2CCOCC2)CCCC1)Nc1ccc(F)cc1,x,-4,-8,x
CN1C(=O)N(CC(=O)Nc2sccc2C(N)=O)C(=O)C12CCCCC2,x,-14,1,x
CCCCCc1ccc(OCCCC[n+]2cccc(C)c2)c(CCCCC)c1,34*,-5,-16,-13
Cc1noc(C)c1C(=O)OCC(=O)NCCc1ccc(Cl)cc1,20*,25,-3,-13
C#CCOCCOCCOCCNc1nc(N2CCN(C(=O)[C@H](CCCCN)n3cc([C@@H](N)[C@H](C)CC)nn3)CC2)nc(N2CCN(C(=O)[C@H](CCC(=O)O)n3cc([C@@H](N)CCSC)nn3)CC2)n1,x,29,52*,x
NC(=O)COc1cccc2cccnc12,16,-6,74*,-6
CCOC(=O)C1CCN(C(=O)COc2ccc(S(=O)(=O)N3CCCC3)cc2C)CC1,-1,-14,-13,2
Cc1cccc(N2CC(C(=O)OCC(=O)Nc3sccc3C(N)=O)CC2=O)c1C (stereo not drawn),x,1,-4,x
O=C(Nc1ccc(OC(F)(F)F)cc1)Nc1cccc([N+](=O)[O-])c1,43*,-1,-3,-3
COc1ccc(N(CC(=O)Nc2cccc(C)c2)S(=O)(=O)c2c(C)n[nH]c2C)cc1,-8,43,-1,-18
CN(CCOCCOc1ccc(Cl)cc1Br)Cc1ccccc1,10,16,1,38*
COc1ccc(/C=C/C(=O)OCC(=O)NC2CCCC2)c(OC)c1,x,17,5,x
CCCCN(CCCC)CC(O)COc1ccccc1Br (stereo not drawn),26*,3,0,-10
COc1ccc(S(=O)(=O)c2snnc2C)cc1,-13,2,-4,-14
COC(=O)C(C)Oc1ccc(-c2nccc(-c3ccc(F)cc3)n2)cc1 (stereo not drawn),-6,8,-8,-3
COc1cccc(-n2c(C)nc3cc(C(=O)O)ccc32)c1,-1,13,2,6
CC(=O)C(Sc1nc(N2CCOCC2)nc(N2CCOCC2)n1)C(=O)Nc1ccccc1 (stereo not drawn),0,-11,70*,2
COc1ccccc1N1CCN(CC(=O)Nc2ccc(CN3CCCCC3)cc2)CC1,-8,17,6,-5
SMILES,GPR7 antagonist,VLA-4 inh,GASC-1 inh,p-CIP stab down
COc1cc(C)nc(N2CCCC(C(=O)Nc3cccc(Cl)c3Cl)C2)n1 (stereo not drawn),16*,-2,31,0
COc1cc([N+](=O)[O-])cc(/C=N/NC(=O)CC#N)c1O,-12,x,-4,-15
CCn1c(SCC(=O)Nc2oc(-c3ccccc3)c(-c3ccccc3)c2C#N)nnc1-c1cc(OC)cc(OC)c1,-4,7,4,1
O=C(Cn1cnc2cc([N+](=O)[O-])ccc2c1=O)Nc1ccccc1Cl,-13,-11,-4,-2
O=C(O)c1cccc(CN2C(=O)SC(Nc3ccccc3)C2=O)c1 (stereo not drawn),3,7,-2,-2
Cc1cccc2cc(C#N)c(SCCN3CCCCC3)nc12,-7,-13,102*,x

# High-throughput results from PubChem.
